Source: PubChem
KAT2A inh = inhibitors of human GCN5L2 histone acetyltransferase. AID 504327. Potency, µM (doses to about 58.9 µM), for inactives: at the top dose activity change, negative = inhibition, usual class: inhibitors. 0.21% of 390,000 active. GCN5L2 HAT assay, ThioGlo1 CoA-SH fluorescence
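Titration-based screen in which CoA formation is detected via maleimide probe ThioGlo1 (50uM) turning fluorescent on thiol reaction; substrates H3(1-25) 75uM and acetyl-CoA 70uM, GCN5L2 20nM, 20 min incubation at room temperature.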
PLK1 PBD block = blocks phosphopeptide binding to human PLK1 polo-box domain | 2.8% of 360,000 active | P53350 | Plk1 PBD binding of FITC phosphopeptide, fluorescence polarization | Potency, µM, inactives show max response, negative = inhibition, most hits filed as inhibitors; also: series mostly up to about 57 µM; nearly all actives have a fitted effect of over 65% in size
12-LOX inh = inhibitors of human 12S-lipoxygenase ALOX12; P18054; purified 12hLO, xylenol orange hydroperoxide absorbance; Potency, µM (highest dose often 108 µM), without a hit: at the top dose activity change, negative = inhibition, hits mostly inhibitors; 1.1% of 580,000 active; AID 1671190
Target sequence (P18054 whole entry, looked up): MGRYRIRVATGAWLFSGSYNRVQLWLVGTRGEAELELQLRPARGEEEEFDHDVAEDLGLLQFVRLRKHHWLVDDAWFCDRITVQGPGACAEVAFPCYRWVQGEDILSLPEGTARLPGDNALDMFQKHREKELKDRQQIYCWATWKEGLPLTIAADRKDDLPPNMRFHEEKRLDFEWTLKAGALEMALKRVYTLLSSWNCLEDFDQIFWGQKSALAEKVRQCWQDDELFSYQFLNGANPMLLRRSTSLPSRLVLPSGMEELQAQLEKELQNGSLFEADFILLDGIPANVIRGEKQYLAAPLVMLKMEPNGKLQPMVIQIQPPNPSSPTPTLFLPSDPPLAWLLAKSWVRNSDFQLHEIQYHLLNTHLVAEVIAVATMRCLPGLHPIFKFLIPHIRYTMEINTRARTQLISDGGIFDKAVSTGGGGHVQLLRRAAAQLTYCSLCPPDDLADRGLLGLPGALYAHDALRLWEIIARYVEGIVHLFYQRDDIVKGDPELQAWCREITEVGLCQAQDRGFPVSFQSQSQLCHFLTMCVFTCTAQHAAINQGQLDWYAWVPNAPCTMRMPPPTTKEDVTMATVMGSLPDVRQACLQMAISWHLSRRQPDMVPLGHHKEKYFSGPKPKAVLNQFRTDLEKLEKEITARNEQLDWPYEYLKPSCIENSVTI
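Purified human 12hLO (150 nM final) in 25 mM Hepes, 0.01% Triton X-100, pH 7.0 was preincubated 15 min at room temperature with compound. Then 40 uM arachidonic acid was added, 30 min. Hydroperoxide was read by Fe-XO absorbance ratio 573/405 nm.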
VDR inh = inhibitors of human vitamin D receptor | P11473 | VDR-SRC2-3 peptide fluorescence polarization, 2 h | Potency, µM, without a hit: max response, negative = inhibition, most hits filed as inhibitors | 0.93% of 400,000 active
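Fluorescence polarization assay measuring small-molecule disruption of VDR binding to the coregulator peptide SRC2-3. Compounds were pin-transferred (23 nl) into the reagent mix and incubated 2 h at room temperature before reading.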
The depositor's hits bear a star; ? = inconclusive; . = not tested or not shown; [ ] = dose if it differs, or a comment. This is a sample that favours compounds with a hit; in the whole collection about 3% have one here. Calls follow the shape of the dose curve; as a rule, active = well fitted curve in the direction sought with a large enough effect; inconclusive = small, poorly fitted or top-dose-only effect, or another doubt; inactive = no such curve, though single readings can be large; an effect the other way counts as inactive or inconclusive. % is scaled to controls: 0 for no effect and ±100 for the full control effect; potency is read from the fitted curve at half-maximal effect.

SMILES	KAT2A inh	PLK1 PBD block	12-LOX inh	VDR inh
O=C(N/N=C\c1ccc(CNS(=O)(=O)c2ccccc2)o1)C(=O)Nc1ccc(F)cc1	-0.8%	1.7%	-4.3%	-16.2%
CC(C)(C)C1CCc2onc(C(=O)Nc3sc4c(c3C(N)=O)CCCC4)c2C1 (stereo not given)	-13.3%	.	-16.0%	79.4µM*
COc1ccccc1CC(=O)N1CCN(C(=O)c2nnn3c2COC(c2ccc(C)cc2)C3)CC1 (stereo not given)	.	.	-0.4%	.
Cc1cc(C(F)(F)F)nc(SC(C(=O)O)c2ccccc2)n1 (stereo not given)	.	.	11.2µM*	.
O=C(O)c1cccc(S(=O)(=O)N2CCC(Cc3ccccc3)CC2)c1	0.7%	-14.8%	0.0%	-6.7%
O=C(COc1ncnc2ccc(Br)cc12)Nc1cccc(F)c1	.	.	-35.2%	.
CN(C)c1ccc(/C=C(\NC(=O)c2ccccc2)C(=O)NCCCn2ccnc2)cc1	-8.4%	-9.9%	0.0%	13.0%
CCN1C(=O)[C@H]2[C@@H](c3ccc(-c4ccc(F)cc4)c(OC)c3)N[C@@](C)(C(=O)OC)[C@H]2C1=O	-25.2%	-7.3%	11.2µM*	?
COn1c(=O)c(-c2cccs2)[n+]([O-])c2ccccc21	-7.9%	2.12µM*	?	-0.2%
O=C(Nc1ccc(S(=O)(=O)N2CCOCC2)cc1)c1ccc2c(c1)S(=O)(=O)c1ccccc1C2=O	-18.9%	-6.3%	-6.5%	-12.0%
CCc1cccc(CC)c1NC(=O)CSc1nc(CN(C)C)nc2ccccc12	.	.	0.7%	.
O=C1c2cc(N3CCOCC3)nc(-c3cnc4[nH]ccc4c3)c2CN1CC(F)(F)F	.	.	45.7%[176 µM]	.
Clc1ccc2nc(-c3cccc(Br)c3)cn2c1	.	.	12.6µM*	.
COc1cc(C(=S)N2CCC(C(N)=O)CC2)ccc1O	-3.0%	26.7µM*	?	-21.7%
Cc1ccc(-c2csc(=Nc3ccccc3)n2CCCO)cc1	-14.4%	.	44.7µM*	-6.0%
O=c1c(N2CCN(Cc3ccccc3)CC2)csc2ccc(F)cc12	.	.	-30.0%	.
C/C(=N\NC(N)=O)C1CC(CC(C)C)C(=O)O1 (stereo not given)	-1.3%	-4.0%	23.3%	-8.9%
O=C(Nc1cc(S(=O)(=O)N2CCOCC2)ccc1O)c1ccco1	-20.4%	29.9µM*	?	-0.1%
COc1ccc(Cc2c(-c3cccc(Br)c3)nc3c(C)cc(Br)cn23)c(C)c1	.	4.7%	?	.
Cn1cnc2c1c(=O)n(CCCSc1nc3ccccc3[nH]1)c(=O)n2C	.	.	-11.1%	.
COc1cc(NC(=O)c2ccc(N3C(=O)C(C)(C)CS3(=O)=O)cc2)cc(OC)c1OC	.	.	8.4%	.
COCc1[nH]nc2c1C(c1ccc(OC)c(OC)c1)C(C#N)=C(N)O2 (stereo not given)	-3.3%	-12.6%	45.2%	-4.0%
O=C(NCC1CCCO1)C(=O)N/N=C/c1ccccc1C(=O)O (stereo not given)	0.0%	26.7µM*	-8.3%	-10.4%
O=C(CSc1nc2ccccc2c2nc(=O)c(-c3ccccc3)nn12)NCc1ccc(F)cc1	.	.	-51.8%	.
S=C(NC1CCCCC1)c1ccccc1	.	.	31.6µM*	.
SMILES	KAT2A inh	PLK1 PBD block	12-LOX inh	VDR inh
O=C(COC(=O)/C=C/c1ccccc1[N+](=O)[O-])NC1CC1	0.0%	16.8µM*	39.7%	70.8µM*
COc1ccc(-c2oc3ccccc3c(=O)c2O)cc1OC	31.6µM*	.	.	5.4%
CN(C(=O)CSc1nnc(-c2ccccc2)n1C)C1CCS(=O)(=O)C1 (stereo not given)	-5.7%	26.7µM*	-4.3%	-6.4%
CC(=O)N1c2ccc(S(=O)(=O)NCCC(=O)NCCc3ccc(C)cc3)cc2CC1C (stereo not given)	-4.0%	29.9µM*	5.0%	?
O=C(CCNC(=O)c1ccccc1Cl)N/N=C\c1ccc(O)cc1	-2.3%	11.9µM*	0.2%	22.4µM*
OCCCn1c(-c2ccc(F)cc2)csc1=Nc1ccc(F)cc1	-4.8%	.	?	-7.5%
Cc1cc(C(=O)Nc2ccc(Br)cn2)no1	.	.	6.5%	.
COc1ccc2c(/C=C/c3cc[n+](C)cc3)c[nH]c2c1	-2.2%	25.3%	?	-12.9%
FC(F)(F)c1ccccc1/C=N/NC(=S)NCc1ccccc1	.	.	39.8µM*	.
COc1ccc(NC(=O)C(C)n2cccn2)cc1OC(F)F (stereo not given)	.	.	-29.3%	.
S=C(NCc1ccco1)Nc1cccc(Cl)c1	-5.0%	-18.3%	?	-10.4%
CCCCCc1c2c(cc(O)c1C(=O)O)OC(=O)c1cc(C(=O)CCCC)c(OC)cc1O2	?	21.2µM*	?	79.4µM*
CN(C1CCCCC1)S(=O)(=O)c1ccc(=S)[nH]c1	-2.8%	21.2µM*	39.8µM*	50.1µM*
COc1ccc(CCNCC(=O)Nc2ccc(OC(F)F)cc2)cc1	1.6%	0.0%	-25.4%	-10.9%
O=C(CN1CCN(c2ccc(O)cc2)CC1)NC(c1ccccc1)c1ccccc1	3.0%	-19.1%	22.4µM*	9.3%
CCc1ccc(CNc2ccc(N3CCN(C(C)=O)CC3)cc2)cc1	-14.6%	-11.0%	31.6µM*	3.3%
CCCn1c(=S)[nH]c2cc(Cl)ccc21	?	15µM*	?	?
CC1(c2ccc(Cl)cc2Cl)OCC(Cn2ccnc2)O1 (stereo not given)	-2.3%	29.9µM*	?	-0.9%
O=C(COc1ccccc1F)NC12CC3CC(CC(C3)C1)C2	-3.6%	29.9µM*	11.5%	?
COc1ccc(NC(=S)NCc2ccc(Cl)cc2)c(OC)c1	?	-3.7%	?	-18.7%
O=C1N=C(N2CCOCC2)S/C1=C/c1ccc(-c2ccccc2Cl)o1	3.9%	-21.5%	-8.3%	-14.2%
Cc1ccc(NS(=O)(=O)c2ccc(NC(=O)C3CC3)cc2)c(C)c1	-13.9%	1.5%	0.8%	-0.9%
OCC1(CNCc2cccnc2)C[C@@H](O)[C@@H](O)C1 (stereo not given in full)	.	.	20µM*	.
O=C(O)c1ccc(Nc2nc(-c3ccc(Cl)cc3)cs2)cc1O	.	.	10µM*	.
COc1ccccc1/C=C/c1nc(C#N)c(NCc2ccc(F)cc2)o1	.	.	-6.0%	.
SMILES	KAT2A inh	PLK1 PBD block	12-LOX inh	VDR inh
CCOC(=O)c1c(N)sc(-c2ccccc2)c1C	-7.1%	18.9µM*	?	-14.6%
O=C(CCCc1c[nH]c2ccccc12)NCC12CC3CC(CC(C3)C1)C2	.	.	-20.0%	.
CCN(C)S(=O)(=O)c1cc2c(cc1Cl)Oc1cc(C)ccc1NC2=O	.	.	-0.3%	.
Cc1nn(C)cc1CN(C)C(=O)Cn1nc(C(F)(F)F)c(Cl)c1C	.	.	12.6%	.
Cc1ccc(C)c(NC(=S)N(Cc2ccc(Cl)cc2)Cc2ccc(C(=O)O)cc2)c1	-11.2%	-23.4%	44.7µM*	23.3%
O=C(COC(=O)c1ccc2ccccc2c1O)NCC(F)(F)F	-6.5%	26.7µM*	-14.3%	-26.3%
O=C(CN1C(=O)/C(=C\c2ccco2)SC1=S)Nc1ccc(O)cc1C(=O)O	-20.9%	16.8µM*	25.1µM*	-12.8%
COc1ccc(C(=O)NC(=S)NCc2cccnc2)cc1OC	-6.0%	3.9%	?	18.4%
CN(C)Cc1cccc(-c2cc3c(ccn3Cc3ccncc3)c(N3CCOCC3)n2)c1	.	.	16.9%[176 µM]	.
O=C(OCn1ncc(Br)c(Br)c1=O)c1ccccc1Cl	-3.1%	18.9µM*	.	22.4µM*
O=C(CNc1ccc2ccccc2c1)N/N=C/c1ccc([N+](=O)[O-])o1	0.7%	-3.6%	-9.6%	-6.1%
CC1(C)CC(=O)C2=C(C1)NC(Nc1nc3ccccc3o1)=NC21CCCC1	-4.0%	26.7µM*	0.0%	-27.2%
N#Cc1cccc(CN2CCCC(c3[nH]ccc3C(N)=O)C2)c1 (stereo not given)	.	.	-1.4%	.
COC(=O)c1c(N)sc(C(=O)NCCc2ccccc2)c1C	-0.8%	21.2µM*	-21.4%	-8.9%
